Rows were chosen to be rich in hits. Some 4.6% of all compounds tested hit in one or more screens of this group.
D1 agonist – agonists of human D1 dopamine receptor; P21728; HEK293 T-REx D1 cells, calcium flux, agonist mode; activation, % at 2 µM; hit rate 1% among 360,000
Target sequence (P21728 whole entry, looked up): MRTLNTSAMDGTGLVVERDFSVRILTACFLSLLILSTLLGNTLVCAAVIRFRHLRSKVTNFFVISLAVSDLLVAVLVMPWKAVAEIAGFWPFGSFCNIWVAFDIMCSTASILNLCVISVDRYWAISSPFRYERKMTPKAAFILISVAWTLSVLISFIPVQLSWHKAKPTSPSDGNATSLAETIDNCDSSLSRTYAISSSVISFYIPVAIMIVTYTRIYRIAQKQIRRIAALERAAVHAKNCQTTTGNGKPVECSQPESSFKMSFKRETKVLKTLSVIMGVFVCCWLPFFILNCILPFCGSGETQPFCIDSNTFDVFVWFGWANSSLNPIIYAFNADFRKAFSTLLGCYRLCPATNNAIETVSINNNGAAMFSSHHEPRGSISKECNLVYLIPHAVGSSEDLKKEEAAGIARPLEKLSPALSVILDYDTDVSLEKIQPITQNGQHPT
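Agonism was scored from calcium flux recorded over 180 s (1 read/s) after pintool compound addition, following a 10-cycle baseline. Cells were inducible force-coupled HEK293 TREx D1, plated overnight at 30 C and loaded with no-wash calcium dye.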
TRHR enhancer – allosteric enhancers of human TRH receptor. hit rate 0.66% among 360,000. P34981. TRHR cells, fluo-8 calcium fluorescence, EC20 TRH enhancement. AID 493056. enhancement, % at 2 µM; in the data active = enhancement above about 30%
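TRHR-expressing cells loaded with fluo-8 calcium dye were read kinetically (ex 480/em 530) during compound addition, then stimulated with an EC20 of TRH (10 nM final). Enhancement of the Gq-mediated intracellular calcium response was scored.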
D1 antag – human D1 dopamine receptor antagonism; HEK293 TREx D1 cells, calcium flux, dopamine EC80; hits give low values; activity change, negative = inhibition, % at 10 µM; P21728; hit rate 3.2% among 360,000; in the data active = activity change below about -30%
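Compound effects on dopamine-evoked calcium signalling were measured in tetracycline-induced HEK293 Trex D1 cells. Dopamine at EC80 followed a 180 s compound pre-read, and fluorescence was tracked kinetically for 180 s more.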
D1 PAM – human D1 dopamine receptor positive modulation. hit rate 0.036% among 360,000. HEK293 TREx D1 cells, calcium flux, dopamine EC20 potentiation. potentiation, % at 10 µM. P21728; in the data active = potentiation above about 30%
TRHR agonist – TRH receptor (human) agonism; activation, % at 2 µM; AID 493084; hit rate 0.18% among 360,000; TRHR cells, calcium flux fluo-8, FDSS agonist mode; P34981
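TRHR-expressing cells loaded with fluo-8 calcium dye; 23 nL library compound pin-transferred, kinetic FDSS fluorescence (Ex 480/Em 530) recorded about 180 s for agonist-induced calcium release, before a 10 nM TRH EC20 addition for potentiator mode.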
A number is an active result; ! = not active in a repeat. Rule as the data show it, unless noted: active = activation above about 30%; inactive = the rest.

O=C(CNC(=O)Cn1ccc2ccccc2c1=O)NCCCN1CCN(c2cccc(Cl)c2)CC1 was read as D1 agonist inactive, TRHR enhancer inactive, D1 antag -37.0, D1 PAM inactive and TRHR agonist inactive.
For Cc1cccc(N2C(=O)c3cccc4c(N(C)CCO)ccc(c34)C2=O)c1 the results were D1 agonist 200.3, TRHR enhancer inactive, D1 antag inactive, D1 PAM inactive and TRHR agonist inactive.
`Cc1ccc2nc(/C(C#N)=C/c3ccc(-c4cccc([N+](=O)[O-])c4)o3)[nH]c2c1` gave D1 agonist 46.7, TRHR enhancer inactive, D1 antag inactive, D1 PAM inactive and TRHR agonist inactive.
COc1ccccc1NC(=O)Cn1nc2c3cc(F)ccc3n(Cc3cccc(C)c3)cc-2c1=O was read as D1 agonist inactive, TRHR enhancer inactive, D1 antag inactive, D1 PAM inactive and TRHR agonist inactive.
Cc1cccc(C)c1NC(=O)C(=O)NCC(c1ccc2c(c1)OCO2)N1CCN(C)CC1 (configuration not stated) was read as D1 agonist inactive, TRHR enhancer inactive, D1 antag inactive, D1 PAM inactive and TRHR agonist inactive.
For COc1ccc(N=C2NC(=O)C(CO)(CO)S2)cc1 the results were D1 agonist inactive, TRHR enhancer inactive, D1 antag -51, D1 PAM inactive and TRHR agonist inactive.
CCCCN(C(=O)C1CCC(CNS(=O)(=O)c2cccc3nsnc23)CC1)c1ccccc1 (configuration not stated) was read as D1 agonist inactive, TRHR enhancer inactive, D1 antag inactive, D1 PAM inactive and TRHR agonist inactive.
`O=C(CCn1cccn1)N1CCCC(N2CCN(c3cccc(C(F)(F)F)c3)CC2)C1` (configuration not stated) gave D1 agonist inactive, TRHR enhancer 34.2, D1 antag inactive, D1 PAM inactive and TRHR agonist inactive.
COc1ccc(CCNC(=O)CSc2nc(-c3ccc(F)cc3)cc(C(F)(F)F)n2)cc1OC was read as D1 agonist inactive, TRHR enhancer inactive, D1 antag inactive, D1 PAM inactive and TRHR agonist inactive.
`Cc1c(C)c2c(cc(C)c3c(-c4ccccc4)coc32)oc1=O` gave D1 agonist inactive, TRHR enhancer inactive, D1 antag inactive, D1 PAM inactive and TRHR agonist inactive.
Screening O=C(O)CCCC(=O)N1CCN(c2ncccn2)CC1 returned D1 agonist inactive, TRHR enhancer inactive, D1 antag -36, D1 PAM inactive and TRHR agonist inactive.
Screening COc1cccc(C(=O)Nc2ccncc2)c1 returned D1 agonist inactive, TRHR enhancer inactive, D1 antag -59, D1 PAM inactive and TRHR agonist inactive.
`CCOc1ccc(N(C(=O)c2ccc(C)cc2)S(=O)(=O)c2ccc3c(c2)n(C)c(=O)n3C)cc1` gave D1 agonist inactive, TRHR enhancer inactive, D1 antag inactive, D1 PAM inactive and TRHR agonist inactive.
Screening COc1cccc(C(CNc2ccc(S(=O)(=O)N3CCN(C)CC3)cc2[N+](=O)[O-])N(C)C)c1 (configuration not stated) returned D1 agonist inactive, TRHR enhancer inactive, D1 antag inactive, D1 PAM inactive and TRHR agonist inactive.
Screening CCOc1ccc2oc(=O)cc(CN3CCN(c4ccc(OC)cc4)CC3)c2c1 returned D1 agonist inactive, TRHR enhancer inactive, D1 antag inactive, D1 PAM inactive and TRHR agonist inactive.
`CCOc1cccc(CC(=O)N2CCc3c([nH]c4ccccc34)C2c2ccc(SC)cc2)c1OCC` (configuration not stated) gave D1 agonist inactive, TRHR enhancer inactive, D1 antag inactive, D1 PAM inactive and TRHR agonist inactive.
Screening C=CCSC(=S)Nc1c(C)n(C)n(-c2ccccc2)c1=O returned D1 agonist inactive, TRHR enhancer inactive, D1 antag inactive, D1 PAM inactive and TRHR agonist inactive.
For Cc1ccc(NC(=O)NC2CC(=O)N(c3ccc4c(c3)OCCO4)C2)c(C)c1 (configuration not stated) the results were D1 agonist inactive, TRHR enhancer inactive, D1 antag -47.2, D1 PAM inactive and TRHR agonist inactive.
COc1ccccc1/C=C/C(=O)c1ccc(Cl)cc1 was read as D1 agonist inactive, TRHR enhancer inactive, D1 antag -36, D1 PAM inactive and TRHR agonist inactive.
Screening COc1ccc(C)cc1NC(=O)c1ccc2c(c1)nnn2C1CCCC1 returned D1 agonist inactive, TRHR enhancer inactive, D1 antag inactive, D1 PAM inactive and TRHR agonist inactive.
Screening O=C(CN(C(=O)CNS(=O)(=O)c1ccc(F)cc1)c1ccccc1)NCc1ccco1 returned D1 agonist inactive, TRHR enhancer inactive, D1 antag inactive, D1 PAM inactive and TRHR agonist inactive.
Screening COc1cc(/C=C2\SC(=S)N(C(C(=O)O)c3ccccc3)C2=O)ccc1O (configuration not stated) returned D1 agonist 82, TRHR enhancer inactive, D1 antag inactive, D1 PAM inactive and TRHR agonist 50.
`COc1ccc(OC)c(N/C(=N/C(=S)Nc2ccccc2)Nc2nc(C)cc(C)n2)c1` gave D1 agonist inactive, TRHR enhancer inactive, D1 antag -30.9, D1 PAM inactive and TRHR agonist inactive.
Screening O=C(CSc1ncc(-c2ccccc2)nn1)NCc1ccco1 returned D1 agonist inactive, TRHR enhancer inactive, D1 antag inactive, D1 PAM inactive and TRHR agonist inactive.
`COc1ccc(-c2cc(C(=O)Nc3c(Cl)cccc3Cl)no2)cc1OC` gave D1 agonist inactive, TRHR enhancer inactive, D1 antag inactive, D1 PAM inactive and TRHR agonist inactive.
`O=C(Nc1ncc(S(=O)(=O)c2ccc([N+](=O)[O-])cc2)s1)c1cccc2ccccc12` gave D1 agonist 56, TRHR enhancer inactive, D1 antag inactive, D1 PAM inactive and TRHR agonist inactive.
For Cc1cccc(NC(=O)CCN2CC(C)OC(C)C2)c1 (configuration not stated) the results were D1 agonist inactive, TRHR enhancer 35, D1 antag inactive, D1 PAM inactive and TRHR agonist inactive.
`CCOc1ccc(/C=C(\C#N)C(=O)c2c(C)[nH]c3ccccc23)cc1OC` gave D1 agonist inactive, TRHR enhancer 36.4, D1 antag inactive, D1 PAM inactive and TRHR agonist inactive.
Screening CC(C)c1nccn1CCC(=O)O returned D1 agonist inactive, TRHR enhancer inactive, D1 antag -43.6, D1 PAM inactive and TRHR agonist inactive.
`Cc1ccccc1-c1noc(-c2ccccc2OCC(=O)Nc2ccccc2[N+](=O)[O-])n1` gave D1 agonist inactive, TRHR enhancer inactive, D1 antag -62.9, D1 PAM inactive and TRHR agonist inactive.
`Cc1nnc(SCCn2c(N3CCC(C)CC3)nc3c2c(=O)[nH]c(=O)n3C)s1` gave D1 agonist inactive, TRHR enhancer inactive, D1 antag -60, D1 PAM inactive and TRHR agonist inactive.
Screening COc1ccc(Br)cc1CNC(=O)CN1C(=O)CSc2ccc(S(=O)(=O)N3CCOCC3)cc21 returned D1 agonist inactive, TRHR enhancer inactive, D1 antag inactive, D1 PAM inactive and TRHR agonist inactive.
